# Assay outcomes from PubChem.
# Most compounds without a hit are left out; they make up all but 28% or so of the library.
# CYP2C19 activ: cytochrome P450 2C19 (human) activation | P33261 | recombinant CYP2C19, luciferin-H EGE luminescence; hits give high values; 0 = fully inhibited enzyme, 1 = untreated enzyme | activation factor at 5 µM | 96,000 tested, under 10 active | AID 1025;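 active = activation factor of at least 2 at 5 µM in the primary screen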
# PLK1 kinase inh: blocks human PLK1 kinase activity; P53350; recombinant PLK1 kinase, TR-FRET peptide phosphorylation; inhibition, % at 10 µM; 97,000 tested, 0.53% active; AID 619;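 active = inhibition of 50% or more in the single-concentration screen; inactive = inhibition below 50%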
# CYP2C19 inh: human CYP2C19 inhibition; inhibition, % at 5 µM; 96,000 tested, 21% active; CYP2C19 Supersomes, luciferin-H EGE luminescence, 30 min; AID 778; P33261;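 active = CYP2C19 inhibition above a set limit at 5 µM in the primary screen, cut at about 50% in these data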
# CYP2C9 activ: activators of human CYP2C9 | recombinant CYP2C9, luciferin-H conversion, luminescence; hits give high values; factor 1 = untreated enzyme, 0 = blocked | AID 1024 | 96,000 tested, 1.4% active | activation factor at 5 µM | P11712;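 active = activation factor of 2 or more for CYP2C9 at a 5 µM dose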
# Target sequence (P11712 whole entry, looked up): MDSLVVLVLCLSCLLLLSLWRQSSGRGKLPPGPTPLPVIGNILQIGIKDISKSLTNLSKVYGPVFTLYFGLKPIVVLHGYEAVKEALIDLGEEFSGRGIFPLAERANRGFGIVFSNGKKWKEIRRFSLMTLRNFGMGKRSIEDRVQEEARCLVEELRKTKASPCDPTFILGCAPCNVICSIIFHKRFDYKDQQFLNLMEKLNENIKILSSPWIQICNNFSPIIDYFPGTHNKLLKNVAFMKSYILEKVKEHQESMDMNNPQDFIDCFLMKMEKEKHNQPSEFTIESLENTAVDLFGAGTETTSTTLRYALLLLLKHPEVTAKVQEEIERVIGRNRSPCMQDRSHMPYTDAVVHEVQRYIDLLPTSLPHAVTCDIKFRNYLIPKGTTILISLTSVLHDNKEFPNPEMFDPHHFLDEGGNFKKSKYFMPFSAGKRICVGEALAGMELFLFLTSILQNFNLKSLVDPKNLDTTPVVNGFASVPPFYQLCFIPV
# Plk1 PBD FP: blocks phosphopeptide binding to human Plk1 polo box domain | 97,000 tested, 0.13% active | Plk1 PBD phosphopeptide binding, fluorescence polarization | P53350 | inhibition, %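 (tested at about 20 µM)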; in the data active = inhibition above about 34%, passing the limit was not always enough
# CYP2C9 inh: blocks human cytochrome P450 2C9; CYP2C9 Supersomes, luciferin-H conversion, luminescence; P11712; inhibition, % at 5 µM; 96,000 tested, 20% active;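 active = blocking of liver enzyme CYP2C9 beyond about 50% at 5 µM, limit read from the data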
# A number is an active result; - = inactive; . = not tested or not shown.
SMILES,CYP2C19 activ,PLK1 kinase inh,CYP2C19 inh,CYP2C9 activ,Plk1 PBD FP,CYP2C9 inh
CCOC(=O)NC1(C(F)(F)F)NC(=O)N(C2CCCCC2)C1=O (stereo not given),-,-,-,-,-,-
CCCn1c(CNC(=O)c2ccccc2)nc2ccccc21,-,-,61,-,-,-
COc1ccc(-c2cc(C(=O)N3CC4(C)CC3CC(C)(C)C4)no2)cc1 (stereo not given),-,-,-,-,-,-
O=C(Nc1ccc2c(c1)OCO2)N1CCN(c2ncccn2)CC1,-,-,-,-,-,-
COc1ccc(S(=O)(=O)NCC(=O)N(CC(=O)NCC2CCCO2)c2cc(C)ccc2C)cc1 (stereo not given),-,-,-,-,-,-
CCOc1cc(S(=O)(=O)N2CCCCC2)ccc1F,-,-,-,-,-,-
CCn1ncc(C2=NOC(C(=O)Nc3cc(OC)c(Cl)cc3OC)C2)c1C (stereo not given),-,.,-,-,.,-
CCOc1ccc(Br)cc1C1C(C(=O)OC)=C(N)Oc2cc(N(C)C)ccc21 (stereo not given),-,-,94,-,-,85
CC1=C(OC(=O)c2ccccc2)C(C)(C)C(c2ccc(Br)cc2)OC1=O (stereo not given),-,-,-,-,-,61
COc1ccc(C2Nc3ccc4ccccc4c3-c3c2c(=O)oc2ccccc32)cc1 (stereo not given),-,-,-,-,-,83.3
O=C(Nc1cccc(Cl)c1)Nc1ccc2c(c1)OCO2,-,-,-,-,-,-
CCOC(=O)c1ccc(NC(=O)C2(c3ccc(OC)cc3)CCCC2)cc1,-,-,-,-,-,-
COC(=O)Cc1cc(OC)c(OC)cc1Cc1cc(OC)c(OC)cc1CC(=O)OC,-,-,88,-,-,-
COc1ccc(OC)c(/C=C(\NC(=O)c2ccccc2)C(=O)N/N=C/c2ccc(C)s2)c1,-,-,-,-,-,-
O=C(Cn1cc2c(n1)CCCC2)Nc1cc(-c2cccc(Cl)c2)no1,-,.,-,-,.,57
Cc1cc(NC(=O)CCC(=O)N(c2ccccc2)C(C(=O)NC2CCCC2)c2ccccc2)no1 (stereo not given),.,-,.,.,-,.
CN(c1ccc(OCC(=O)N2CCC(C(N)=O)CC2)cc1)S(=O)(=O)c1cccs1,-,-,-,-,-,-
COc1ccc(-c2cc(C(=O)N/N=C/c3ccc(OC)c(COCC(F)(F)C(F)F)c3)c3ccccc3n2)c(OC)c1,-,-,79,-,-,88
Cc1ccc(CNc2oc(COc3ccccc3Cl)nc2C#N)cc1,-,-,-,-,-,61
FC(F)(F)c1nnc(-c2ccccc2)nc1Oc1ccc(Cl)cc1Cl,-,-,61,-,-,-
C/C(N)=C(/C#N)C(=O)COC(=O)CC1CCCC1,-,-,88.5,-,-,-
CC(C)CNC(=O)NC(=O)COc1ccc(C=O)cc1,-,-,94.9,-,-,83.3
Cn1cnnc1SCC(=O)Nc1ccc(Br)cc1F,-,-,-,-,-,-
Cn1c2ccc(CC(=O)O)cc2c2cc(CC(=O)O)ccc21,-,-,-,-,-,-
COCCn1c(SC(C)C(=O)Nc2ncc(Cl)cc2Cl)nc2ccccc21 (stereo not given),-,-,68,-,-,-
SMILES,CYP2C19 activ,PLK1 kinase inh,CYP2C19 inh,CYP2C9 activ,Plk1 PBD FP,CYP2C9 inh
COC(=O)c1ccc(C)c(NC(=O)c2nn(C)c(=O)c3ccccc23)c1,-,-,-,-,-,-
CCc1ccc(N2C(=O)C3ON(c4ccccc4)C(c4ccco4)C3C2=O)cc1 (stereo not given),-,-,-,-,-,-
CCCC(=O)OCC(=O)Nc1ccc(OC(F)F)cc1,-,-,59,-,-,-
Cc1cc(NS(=O)(=O)c2ccc(NC(=S)NC(=O)c3ccc(Cl)cc3Cl)cc2)no1,-,-,-,-,-,-
COc1ccc(Nc2nc(N)nc(CSc3nnc(N)s3)n2)cc1,-,-,-,-,-,-
CCCCNC(=O)Nc1nnc(-c2ccc(Cl)cc2)o1,-,-,-,-,-,-
Cc1cc(Cn2ccnc2)c(C)cc1Cn1ccnc1,-,-,97.1,-,-,95.2
CC1CCCN(C(=O)CSc2nnc(-c3c[nH]c4ccccc34)o2)C1 (stereo not given),-,-,71,-,-,-
CN(CCO)c1c2c(nc3cc(-c4cccc(F)c4)nn13)CCCC2,-,-,-,-,-,56
CC1Cc2cc(/C(O)=C3/C(=O)C(=O)N(CC4CCCO4)C3c3ccco3)ccc2O1 (stereo not given),-,-,-,-,-,-
CC(C(=O)N1CCN(C)CC1)N1C(=O)c2ccccc2C1=O (stereo not given),-,-,-,-,-,-
COc1ccc(-c2noc(CSc3nnc(Cc4ccccc4)n3-c3ccc(Cl)cc3)n2)cc1,-,-,87,-,-,80
Cc1cccc(C)c1OCC(=O)Nc1oc(-c2ccccc2)c(-c2ccccc2)c1C#N,.,-,.,.,-,.
Cc1cccn2c(=O)c3cc(C#N)c(=O)n(CC4CCCO4)c3nc12 (stereo not given),-,-,-,-,-,-
CCCCC(=O)Nc1cccc(NC(=O)c2ccccc2Br)c1,-,-,58.2,-,-,72.6
Cc1ccc(S(=O)(=O)CNC(=O)c2ccccc2)cc1,-,-,-,-,-,-
CCOC(=O)c1c(N)c(C#N)c2n1CCCCC2,-,-,95,-,-,-
CC1=C(C(=O)OCC2CCCO2)C(c2ccncc2)C2=C(CCCC2=O)N1 (stereo not given),-,-,75,-,-,-
CCOC(=O)C1=C(N)Oc2c(oc(CO)cc2=O)C1c1ccc(F)cc1 (stereo not given),.,-,.,.,-,.
Cc1ccc(N2CCN(c3ccc(C)cc3)C2c2cccnc2)cc1,-,-,76,-,-,-
CCOc1ccc(NC(=O)CCCOc2cc(=O)n(C)c3ccccc23)cc1,-,-,-,-,-,70.9
CCCN1C(=O)/C(=C/c2ccc(N3CCCC3)c(C)c2)NC1=S,-,-,53,-,-,53
O=S(=O)(NCc1cc(-c2ccccc2Cl)no1)c1ccc(Cl)cc1,-,-,93,-,-,-
COCCOC(=O)c1[nH]c2c(c1C)C(=O)CC(c1ccc(F)cc1)C2 (stereo not given),-,-,83,-,-,98
O=C(Nc1nc(=O)n(C(=O)C2CC2)s1)c1ccccc1,-,-,-,-,-,80
SMILES,CYP2C19 activ,PLK1 kinase inh,CYP2C19 inh,CYP2C9 activ,Plk1 PBD FP,CYP2C9 inh
CCC1Oc2ccc(C)cc2N(CC(=O)N(Cc2cccnc2)Cc2ccc(C)o2)C1=O (stereo not given),-,-,72,-,-,63
Cc1nc(SCC(=O)N2CCc3ccccc32)n[nH]1,-,-,-,-,-,-
Cc1cc(C)c(C#N)c(N2CCCC2)n1,-,-,-,-,-,-
COc1ccc(C2C=C(c3ccccc3)Nc3nnnn32)cc1 (stereo not given),-,-,90,-,-,74
O=c1oc2ccccc2c(Nc2ccccc2)c1[N+](=O)[O-],.,-,.,.,-,.
Cn1cccc1C(=O)NC(=O)CSc1nnc(C2CC2)n1-c1ccccc1,-,-,55,-,-,-
Cc1ccc(NC(=O)Cc2nnc(SCC(=O)c3ccc(Br)cc3)n2C)cc1Cl,-,-,-,-,-,-
